These results are taken from publication PMC4336329 (PLoS ONE, 2015).

The campaign covered roughly 310,000 compounds. About 14,000 (4.5%) showed an effect of 50% or more. The effect is printed as a negative number. This excerpt belongs to a sample that is enriched for strong results.
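Also: peak tail current of the secondary pulse compared with the same well before compound.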

The target of this assay is human ether-à-go-go-related gene (hERG) potassium channel (human, UniProt Q12809). Nature of the assay: primary screen, population patch clamp on CHO cells stably expressing hERG; higher = less effect of the substance.
human ether-à-go-go-related gene (hERG) potassium channel, sequence (Q12809 whole entry, looked up): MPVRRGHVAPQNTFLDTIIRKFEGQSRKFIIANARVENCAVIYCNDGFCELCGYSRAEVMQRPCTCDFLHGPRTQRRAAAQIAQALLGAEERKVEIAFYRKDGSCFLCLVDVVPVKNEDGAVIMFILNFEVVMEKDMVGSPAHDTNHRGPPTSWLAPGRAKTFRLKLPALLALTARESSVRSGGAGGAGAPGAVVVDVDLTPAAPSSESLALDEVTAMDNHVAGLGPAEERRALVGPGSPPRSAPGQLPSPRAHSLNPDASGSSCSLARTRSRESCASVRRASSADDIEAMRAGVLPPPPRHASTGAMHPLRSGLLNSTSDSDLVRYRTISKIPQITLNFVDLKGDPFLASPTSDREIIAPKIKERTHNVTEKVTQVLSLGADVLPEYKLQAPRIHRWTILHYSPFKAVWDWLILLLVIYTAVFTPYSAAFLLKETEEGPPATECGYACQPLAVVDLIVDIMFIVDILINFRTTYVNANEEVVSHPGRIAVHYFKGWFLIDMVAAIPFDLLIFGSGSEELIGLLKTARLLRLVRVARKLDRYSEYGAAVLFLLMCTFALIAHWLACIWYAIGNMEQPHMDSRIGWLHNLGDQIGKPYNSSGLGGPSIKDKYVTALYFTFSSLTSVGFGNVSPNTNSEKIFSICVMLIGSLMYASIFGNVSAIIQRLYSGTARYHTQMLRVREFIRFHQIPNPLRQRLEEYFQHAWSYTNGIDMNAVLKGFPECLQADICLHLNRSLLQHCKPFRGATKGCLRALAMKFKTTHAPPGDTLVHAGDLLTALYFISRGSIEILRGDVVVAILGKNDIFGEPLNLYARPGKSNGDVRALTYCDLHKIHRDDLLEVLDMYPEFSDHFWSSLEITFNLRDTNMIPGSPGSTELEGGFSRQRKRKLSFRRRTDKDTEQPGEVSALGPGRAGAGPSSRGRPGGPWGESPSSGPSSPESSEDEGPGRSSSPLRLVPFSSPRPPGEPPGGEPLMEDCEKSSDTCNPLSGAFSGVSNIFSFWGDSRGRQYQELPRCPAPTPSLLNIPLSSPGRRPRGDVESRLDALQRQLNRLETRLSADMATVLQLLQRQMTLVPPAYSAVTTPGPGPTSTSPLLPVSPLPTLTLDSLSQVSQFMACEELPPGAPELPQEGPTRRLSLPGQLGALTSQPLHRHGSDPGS
For the molecule `Cc1nn(C)c(N)c1-c1ccccc1`, the “hERG current change (%, negative = inhibition) at 10uM” value is listed as 25.4%.
With `Cc1oc2cc(O)cc(O)c2c(=O)c1-c1ccc2c(c1)OCCCO2`, the “hERG current change (%, negative = inhibition) at 10uM” value was 3.88%.
Then `Cc1[nH]c2ccccc2c1SCCN`, with 2.5%; and `C=CCc1ccc(OCCN2CCc3ccccc3C2)c(OC)c1.O=C(O)C(=O)O`, with -67.6%.
Take `CN(Cc1c(O)ccc2c1oc(=O)c1ccccc12)C1CCCCC1`: the “hERG current change (%, negative = inhibition) at 10uM” value is given as -42.8%.
As to `CCOC(=O)c1oc2ccccc2c1NC(=O)COc1ccc(F)cc1`, the “hERG current change (%, negative = inhibition) at 10uM” value is recorded as 14%.
In the case of `NC1=NC(=Nc2ccccc2)c2ccccc21` it was 8.33%; in that of `CCOC(=O)C1(Cc2ccccc2)CCN(Cc2cccn2-c2cccnc2)CC1`, -39%.
As for `Cc1c(C(=O)N2CCN(c3ccccc3)CC2)sc2ncnc(N3CCC(C)CC3)c12`, the “hERG current change (%, negative = inhibition) at 10uM” value is listed as -29.9%.
Consider `O=[N+]([O-])c1ccc(Sc2ccccn2)nc1`, for which the “hERG current change (%, negative = inhibition) at 10uM” value is reported as 10.8%.
On to `COc1ccc(NC2CCCN(C(=O)c3ccc(C(C)=O)s3)C2)cc1` (stereo not shown), for which the “hERG current change (%, negative = inhibition) at 10uM” value is given as 16.1%.
As for `CCCCCC(=O)N1CC2(CC(c3cccc(NC(=O)COc4ccc(Cl)cc4)c3)=NO2)C[C@@H]1C(N)=O` (stereo partly shown), the “hERG current change (%, negative = inhibition) at 10uM” value is on record as -77%.
Take `CC(Sc1nnc(COc2ccc(Cl)cc2)n1Cc1ccccc1)C(=O)O` (stereo not shown): the “hERG current change (%, negative = inhibition) at 10uM” value is 3.06%.
In the case of `O=C(NCc1ccccn1)/C(=C/c1ccco1)NC(=O)c1ccccc1`, the “hERG current change (%, negative = inhibition) at 10uM” value was -10%.
Regarding `CC(=O)c1ccc(-n2c(C)ccc2-c2ccccc2)cc1`, the “hERG current change (%, negative = inhibition) at 10uM” value is 1%.
Consider `O=C(COc1ccc(F)c(Cl)c1)N1CCN(c2ccccn2)CC1`, for which the “hERG current change (%, negative = inhibition) at 10uM” value was -55.3%.
Consider `CCOC(=O)c1cc2c(=O)n3ccccc3nc2n(CCCOC)c1=NC(C)=O`, for which the “hERG current change (%, negative = inhibition) at 10uM” value was determined as -27.5%.
As for `Cc1cccc2sc(N(CCCN(C)C)C(=O)c3ccc4ncsc4c3)nc12`, the “hERG current change (%, negative = inhibition) at 10uM” value is -45%.
Consider `O=C(NCCc1ccccc1)/C(=C\c1ccc([N+](=O)[O-])cc1)NC(=O)c1ccco1`, for which the “hERG current change (%, negative = inhibition) at 10uM” value was -80.7%.
`Nc1c(Cl)c(Cl)nc(C(=O)OCC(=O)N2CCCC2=O)c1Cl`: the “hERG current change (%, negative = inhibition) at 10uM” value is given as -22.5%.
Turning to `COC(=O)c1nn(-c2ccc(OC)cc2)c(=O)cc1NN`, the “hERG current change (%, negative = inhibition) at 10uM” value is recorded as 26.7%.
In the case of `O=C(N/N=C/c1ccco1)c1cc([N+](=O)[O-])cc([N+](=O)[O-])c1`, the “hERG current change (%, negative = inhibition) at 10uM” value was 6.85%.
For the molecule `CCOC(=O)c1cc2c(=O)n3ccccc3nc2n(CCOC)c1=NC(=O)c1c(-c2c(F)cccc2Cl)noc1C`, the “hERG current change (%, negative = inhibition) at 10uM” value was 2%.
Regarding `Cc1cccc(N2CCN(C(=O)Cn3cnc4c3c(=O)n(C)c(=O)n4C)CC2)c1C`, the “hERG current change (%, negative = inhibition) at 10uM” value was -26%.
On to `CCOc1cc(C2Nc3ccccc3C(=O)N2c2ccccc2OC)ccc1O` (stereo not shown), for which the “hERG current change (%, negative = inhibition) at 10uM” value is given as 1.46%.
In the case of `Cl.O=C(c1cccc(S(=O)(=O)N2CCCC2)c1)N1CCN(Cc2ccccc2)CC1` it was -14.2%; in that of `Cc1ccc(Nc2ccccc2)nn1`, 18.6%; in that of `S=C(Nc1ccccc1)N1CCOCC1`, 11.5%.
For `CCN1CCN(C(=S)c2ccc(OC)cc2)CC1`, the “hERG current change (%, negative = inhibition) at 10uM” value is reported as -64.8%.
In the case of `Cn1c(=O)c2c(ncn2CC(=O)N2CCN(c3cccc(Cl)c3)CC2)n(C)c1=O` it was -64.2%; in that of `CCOC(=O)c1ccc(S(=O)(=O)N2CCN(C(=O)c3cc(=O)c4ccccc4o3)CC2)cc1`, -38.2%.
`COc1cc(C(=O)OCC(=O)N2CCOCC2)c([N+](=O)[O-])cc1OC`: the “hERG current change (%, negative = inhibition) at 10uM” value is 14.5%.
For the molecule `Cc1ccc(-c2csc(NC(=O)CCNC(=O)c3ccco3)n2)cc1`, the “hERG current change (%, negative = inhibition) at 10uM” value is 5.76%.
`CCCCCC(=O)Nc1nnn(CCC)n1`: the “hERG current change (%, negative = inhibition) at 10uM” value is listed as 4.41%.
Then `Cc1ccc(NC(=O)CNc2ccccc2CN(C)C2CCCCC2)cc1`, with -59.1%; and `CCn1c(COc2ccccc2)nnc1SCc1ccc(C#N)cc1`, with -54.1%; and `CCn1c(/C=C/N(C(C)=O)c2ccccc2)[n+](CCCS(=O)(=O)[O-])c2cc(Cl)c(Cl)cc21`, with 19.9%.
Regarding `O=C(Nc1c2c(nn1-c1ccccc1)CS(=O)(=O)C2)c1ccco1`, the “hERG current change (%, negative = inhibition) at 10uM” value is listed as -9.21%.
In the case of `C/C(=N\NC(=O)c1ccncc1)c1cccc(NC(=O)c2ccc(C(C)(C)C)cc2)c1`, the “hERG current change (%, negative = inhibition) at 10uM” value is listed as -53.7%.
Take `O=Cc1c(Sc2ccccc2)nc2ccccn2c1=O`: the “hERG current change (%, negative = inhibition) at 10uM” value is reported as -0.892%.
Regarding `CCCN1CCC(N(CCc2ccccc2)Cc2ccccc2)CC1`, the “hERG current change (%, negative = inhibition) at 10uM” value is reported as -72.2%.
As for `Cc1cccc(N2CCN(C(=O)CCCSc3nc4ccccc4[nH]3)CC2)c1C`, the “hERG current change (%, negative = inhibition) at 10uM” value is on record as -17.4%.
In the case of `CC(Sc1nc(=O)cc(N)n1CCc1ccccc1)C(=O)NCc1ccccc1` (stereo not shown) it was 3.18%.
`COc1ccccc1C(=O)NC(CCSC)C(=O)N1CCN(C(C)=O)CC1` (stereo not shown): the “hERG current change (%, negative = inhibition) at 10uM” value worked out at -0.345%.
Regarding `COC(CNC(=O)CNC(=S)N(CCCN1CCOCC1)Cc1cccs1)OC`, the “hERG current change (%, negative = inhibition) at 10uM” value is 6.42%.
For the molecule `Cc1ccnc(NC(=O)Cc2ccc([N+](=O)[O-])cc2)c1`, the “hERG current change (%, negative = inhibition) at 10uM” value came out at -12.4%.
In the case of `CC(C)c1ccc(Oc2cccc(C(=O)/C(C#N)=C/N(C)C)c2)cc1`, the “hERG current change (%, negative = inhibition) at 10uM” value was -14.6%.
In the case of `CCCCN1C(Nc2ccccc2)=NC[C@@H]1Cc1ccccc1`, the “hERG current change (%, negative = inhibition) at 10uM” value is on record as -66.1%.
For `COc1ccc(CCNC(=O)CSc2nn3c(=O)c(C)nnc3s2)cc1OC`, the “hERG current change (%, negative = inhibition) at 10uM” value turned out to be 6.31%.
As to `NC(=S)c1cnn2c(-c3cccc(C(F)(F)F)c3)ccnc12`, the “hERG current change (%, negative = inhibition) at 10uM” value is 14.2%.
As to `Cc1cc(C)c(NC(=O)CS)c(Cl)c1`, the “hERG current change (%, negative = inhibition) at 10uM” value was 6.4%.
In the case of `CN(C)CCNC(=S)Nc1cccc(Cl)c1` it was -27%.
Then `CCOC(=O)CC(=O)Nc1ccsc1C(N)=O`, with 15.9%; and `COC(=O)c1cn(-c2ccccc2)nc1-c1cccnc1`, with -28.5%.
Regarding `Cc1nn(Cc2cccc(C(=O)Nc3ccn(Cc4ccccc4F)n3)c2)c(C)c1[N+](=O)[O-]`, the “hERG current change (%, negative = inhibition) at 10uM” value is listed as 6.24%.
